Among the data in PubChem BioAssay AID463212 (Sanford-Burnham Center for Chemical Genomics, 2010) are inhibition values, retold here.

As usually defined, the inhibition is the change of the read-out against control, counted positive when it falls.

Among all 330,000 compounds or so, about 4,400 (1.3%) were called active.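 The calls were made as follows: active = growth inhibition of the mutant yeast at or above 50%; inactive = the rest.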 The full list was thinned out, with actives kept by preference.

The assay can be described thus: growth inhibition of tim23-1 ts yeast – luminescence, uHTS, primary screen (AID 463212).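 Also: temperature-sensitive mutant grown at 25 °C; plate controls were DMSO-treated mutant yeast for no effect and medium wells lacking yeast for full effect.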 The conditions noted are these: S. cerevisiae tim23-1 growth, BacTiter-Glo luminescence, 24 h; at 20 µM; active compounds read high.
For the molecule `NS(=O)(=O)c1ccc(NC(=S)NC(=O)c2cccc(Br)c2)cc1`, the inhibition is 28.3% (inactive).
In the case of `O=C(COC(=O)/C=C/c1cn(-c2ccccc2)nc1-c1cccnc1)Nc1ccc(Cl)cc1Cl`, the inhibition was 20.1% (inactive).
For `NC(=O)C1CCN(C(=O)c2cn(-c3ccccc3)nc2-c2cccnc2)CC1` the value was -6.01% (inactive); for `CC[C@]12c3[nH]c4ccc(Cl)cc4c3CCN1C(=O)[C@@H](CC(=O)NCCN1CCOCC1)C[C@@H]2C(=O)N1CCN(C(=O)C2CC2)CC1`, 24.7% (inactive); for `CCCNc1ncnc2sc(C)c(C)c12`, 58.6% (active).
On to `COc1ccc(S(=O)(=O)N2CCN(C(C)C(=O)Nc3ccc(C(C)C)cc3)CC2)cc1` (configuration not stated), for which the inhibition was 50.6% (active).
As to `Cc1cccc(C)c1NC(=O)CSc1nnc(-c2ccccc2)n1Cc1ccc2c(c1)OCO2`, the inhibition is 3.97% (inactive).
On to `COC(=O)c1c(NC(=O)C2CC(C)=C(C)CC2C(=O)O)sc2c1CCCCC2` (configuration not stated), for which the inhibition was 27.7% (inactive).
For `Cc1cc(C)cc(OCC(=O)Nc2cc(NC(=O)COc3cc(C)cc(C)c3)cc(C(=O)O)c2)c1` the value was 1.96% (inactive); for `CCOc1ccc(CCNC(=O)COC(=O)CCS(=O)(=O)c2ccc(C)cc2)cc1OCC`, 8.24% (inactive); for `CCCCC(CC)CNC(=O)C(=O)C1C(=O)Nc2ccccc21` (configuration not stated), 51.7% (active).
For `CCn1c(SCC(=O)Nc2cc(C)ccc2C)nnc1-c1cnccn1`, the inhibition was 5.06% (inactive).
For `CC1CN(C(=O)c2ccc([N+](=O)[O-])s2)CC(C)O1` (configuration not stated) the value was 13.9% (inactive).
With `CN(CC(=O)Nc1ccccc1C(F)(F)F)C(=O)Cc1ccccc1F`, the inhibition is 14.9% (inactive).
Regarding `CCC(CC)NC(=O)/C=C/c1cccc([N+](=O)[O-])c1`, the inhibition is 17.4% (inactive).
As to `CCc1cccc(NC(=O)CCCN2C(=O)C(c3ccccc3)Oc3cccnc32)c1` (configuration not stated), the inhibition was 35.3% (inactive).
Consider `CCOc1ccc(C(=O)Nc2cccc(SC)c2)cc1`, for which the inhibition is 10.1% (inactive).
`CCN1C(=O)/C(=C2\SC(N3CCCCC3)=NC2=O)c2ccccc21`: the inhibition is 54.8% (active).
Regarding `Cc1cccc(/C(N)=N/OC(=O)c2ccccc2Cl)c1`, the inhibition was 72.9% (active).
`CC(=O)Nc1ccc(S(=O)(=O)N2CCN(C(=O)c3ccccc3F)CC2)cc1`: the inhibition was 3.67% (inactive).
With `C[C@H]1CC[C@]2(O[C@@H](CCO)C[C@@H](O)[C@@H]2O)O1`, the inhibition is 23.4% (inactive).
With `CCN(CC)C(=O)c1nc[nH]c1C(=O)N(C)Cc1ccccc1`, the inhibition is 8.93% (inactive).
`NC(=NC(=O)c1ccccc1)C1=C(O)CCC1=O`: the inhibition was 15.3% (inactive).
For `Cc1c(Br)ccc(NC(=O)COc2ccccc2C(N)=O)c1C` the value was 3.99% (inactive); for `Fc1ccccc1COc1ccccc1CNCc1ccncc1`, 3.21% (inactive); for `COc1cc(OC)c(C(=S)N2CCCC2)cc1OC`, 11.7% (inactive).
As to `CCc1ccc(Oc2nc([N+](=O)[O-])nn2C)cc1`, the inhibition was 27.6% (inactive).
As for `CCn1c(=O)c(C(=O)NCc2ccc3c(c2)OCO3)c(O)c2ccccc21`, the inhibition was 28.6% (inactive).
For `Cc1nc2sc(C(=O)c3ccccc3)c(N)c2c2c1CCCC2`, the inhibition is 51.8% (active).
On to `Fc1ccccc1/C=C1\CCCC2=C1Nc1ncnn1C2c1ccccc1F` (configuration not stated), for which the inhibition was 34% (inactive).
For `O=C(Cc1ccccc1)NCC1OCCc2ccccc21` (configuration not stated), the inhibition is 4.02% (inactive).
In the case of `Cc1ccc(C2=C/C(=C\c3cccnc3)C(=O)O2)cc1`, the inhibition is 33.4% (inactive).
In the case of `c1ccc(-c2nnc3n2NC(c2ccc4c(c2)OCO4)S3)cc1` (configuration not stated), the inhibition was 57.2% (active).
As for `COc1ccc([N+](=O)[O-])cc1C1NN=C(c2cccc3ccccc23)S1` (configuration not stated), the inhibition is 0.511% (inactive).
In the case of `CCc1noc(C)c1C(=O)Nc1nc(-c2ccccc2)cs1`, the inhibition was 22.5% (inactive).
For the molecule `CC1CCCCC1NC(=O)CCS(=O)(=O)c1cccc2nonc12` (configuration not stated), the inhibition was 4.3% (inactive).
For `Cc1cccc(NC(=S)NC23CN4CN(CN(C4)C2)C3)c1` the value was 1.34% (inactive).
Take `O=C(N/N=C/c1cccc(Br)c1)c1ccc(N2CCCC2=O)cc1`: the inhibition is 12.3% (inactive).
`Cc1cccc(NC(=S)Nc2ccc(Cl)c(Cl)c2)c1`: the inhibition is 60.8% (active).
As for `O=C(c1cnn2ccccc12)N1CCc2ccccc21`, the inhibition was 5.86% (inactive).
Regarding `COc1cccc(C2Nc3cccc4cccc(c34)N2)c1`, the inhibition was 57.5% (active).
For `O=C(Nc1ccc(N2CCOCC2)nc1)c1c(F)cccc1F` the value was -3.3% (inactive); for `O=C(NC1CCCCCC1)C1CCN(C(=O)c2ccc(Cl)cc2)CC1`, 15.7% (inactive).
Consider `COC(=O)c1ccc2c(C(C)(C)O)c(C(C)(C)O)[nH]c2c1`, for which the inhibition was 5.76% (inactive).
Turning to `CCOc1ccc(C(CC(=O)O)NC(=O)Cc2ccccc2)cc1OC` (configuration not stated), the inhibition was -3.51% (inactive).
For `O=Cc1cn(-c2ccccc2)nc1-c1ccccn1` the value was 58.8% (active); for `Cc1cccc(OP(=O)(Nc2c(C)n(C)n(-c3ccccc3)c2=O)Oc2cccc(C)c2)c1`, 20.4% (inactive).
For `Cc1ccc(S(=O)(=O)N[C@@H](Cc2ccccc2)C(=O)N2CCC(C(=O)N[C@H](C(=O)O)C(C)O)CC2)cc1` (some centres not stated), the inhibition is 0.987% (inactive).
For the molecule `O=C(O)c1ccc(S(=O)(=O)N2CCC(Cc3ccccc3)CC2)cc1`, the inhibition was -3.54% (inactive).
Regarding `Cc1cc(N)n2nc(-c3ccc(C(C)(C)C)cc3)cc2n1`, the inhibition was 72.3% (active).
For `CCOC(=O)N1CCN(C(=O)c2ccc3nc4cc(Cl)ccc4c(=O)n3c2)CC1` the value was 10.4% (inactive); for `Cc1c(S(=O)(=O)NC(C)c2ccccc2)c(=O)n(C)c(=O)n1C` (configuration not stated), 0.038% (inactive); for `COc1cccc(C(=O)Nc2nc3ccc(S(C)(=O)=O)cc3s2)c1`, 23.6% (inactive).
For `O=C(Nc1nnc(SCc2c(Cl)cccc2Cl)s1)c1cccc([N+](=O)[O-])c1`, the inhibition is -8.16% (inactive).
Turning to `CN(c1ccc(OCC(=O)O)cc1)S(=O)(=O)c1ccc2ccccc2c1`, the inhibition was 3.8% (inactive).
With `Cc1cc(C(C)(C)C)cc(C)c1N`, the inhibition is 9.69% (inactive).
Take `COCCNC(=O)COc1ccc(N(C)S(=O)(=O)c2ccc3ccccc3c2)cc1`: the inhibition was 19.5% (inactive).
Take `Cc1cc(Nc2ccccc2)n(C(=O)c2ccc(N)cc2)n1`: the inhibition was 57.6% (active).
As to `O=C(NC1CCCC1)C(c1ccc(Cl)cc1)N(C(=O)c1csnn1)C1CC1` (configuration not stated), the inhibition was 11.6% (inactive).
For `COc1ccc(Cl)cc1NC(=O)CN(C)C(=O)c1cc(-c2cccs2)nn1-c1ccccc1` the value was 25.9% (inactive); for `CC(C)N(C(=O)[C@H]1C[C@H](CC(=O)NC(C)(C)C)C(=O)N2CCc3c([nH]c4ccc(Cl)cc34)[C@]12C)C(C)C`, 43.7% (inactive).
As to `NC(=O)COc1ccc(/C=N/NC(=O)C2CCCN2S(=O)(=O)c2ccc(Cl)cc2)cc1` (configuration not stated), the inhibition was 4.5% (inactive).
With `O=C(O)Cn1c(Cc2ccccc2)nc2ccccc21`, the inhibition is -1.32% (inactive).
With `CC(=O)Nc1cccc(Nc2nc(-c3cccs3)nc3ccccc23)c1`, the inhibition is 39.4% (inactive).
As for `Clc1ccc(C2CC(c3cccs3)n3ncnc3N2)cc1Cl` (configuration not stated), the inhibition is 50.5% (active).
Turning to `COc1cccc(NC(=O)CN(C)C(=O)CSCc2nc3scc(-c4cccs4)c3c(=O)[nH]2)c1`, the inhibition is 4.94% (inactive).
As to `Cc1ccc(NC(=O)c2cc(-c3ccccc3O)n[nH]2)cc1C`, the inhibition was -2.65% (inactive).
For the molecule `Cc1ccc(C2CC(=O)NC(SCC(=O)OCc3ccccc3)=C2C#N)o1` (configuration not stated), the inhibition is 59.1% (active).
`CNC(=O)COc1ccc(S(=O)(=O)Nc2ccccc2)cc1`: the inhibition is 8.77% (inactive).
For `O=C(Oc1c(-c2ccco2)oc2ccccc2c1=O)c1cccnc1` the value was 51.2% (active); for `COc1ccc(CCNC(=O)C2CCCN(Cc3nc(-c4cccc(Cl)c4)oc3C)C2)cc1OC` (configuration not stated), 7.77% (inactive).
`c1ccc(-c2csc(N3CCc4ccccc4C3)n2)cc1`: the inhibition is 14.4% (inactive).
For `Cc1ccccc1OCC(=O)Nc1ccc(N2CCN(C(=O)C(C)C)CC2)c(Cl)c1` the value was 52.8% (active); for `O=C1OCCN1C(=O)[C@H]1[C@H](c2ccc(F)cc2)C(c2ccccc2)=NN1c1ccc(Br)cc1`, 41.6% (inactive).
`Cc1ccc(C(=O)O/N=C(\N)c2ccccn2)cc1Cl`: the inhibition is 6.93% (inactive).
Consider `O=C1c2ccccc2C(=O)N1CCC(c1ccccc1)c1ccco1` (configuration not stated), for which the inhibition is 22.6% (inactive).
For `COc1ccc2ccccc2c1CNc1nnnn1C` the value was -0.932% (inactive); for `CSc1ccccc1NC(=O)COC(=O)CCCOc1ccc(C)cc1`, -1.47% (inactive).
For `CC(=O)N1N=C(c2ccccc2)OC1c1cccnc1` (configuration not stated) the value was 0.277% (inactive).
With `O=C(c1cc(-c2cccc(O)c2)on1)N1CCc2ccccc2C1`, the inhibition is 50.3% (active).
On to `Cc1ccc2nc(Nc3ccccc3)cc(C)c2c1`, for which the inhibition was 57.6% (active).
Consider `O=C(Nc1ccncc1)c1ccc(Cl)c([N+](=O)[O-])c1`, for which the inhibition was -42.5% (inactive).
For `C/C(=N/NC(=O)CN1CCN(S(=O)(=O)c2ccc(Br)cc2)CC1)c1ccncc1` the value was 4.89% (inactive); for `Cc1ccc(-n2c(SCC(=O)N/N=C/C=C/c3ccccc3[N+](=O)[O-])nc3ccccc3c2=O)cc1`, 12.1% (inactive); for `Cc1c([N+](=O)[O-])c(N)nn1C`, -8.73% (inactive).
Consider `Cc1cccc(C)c1NC(=O)C(c1ccccc1)N1CC(=O)Nc2ccccc21` (configuration not stated), for which the inhibition is 21.3% (inactive).
Consider `CCn1ncc(Br)c1C(=O)Nc1cc(C)ccc1F`, for which the inhibition was 38.3% (inactive).
For `CC(=O)NC1CCN(CC(=O)Nc2nccs2)CC1`, the inhibition is 8.15% (inactive).
On to `c1ccc(-c2nc(NCc3ccco3)c3ccccc3n2)cc1`, for which the inhibition was 53% (active).
Regarding `CCOc1ccc(C(=O)CCC(=O)Nc2ccncc2)cc1`, the inhibition was 11.8% (inactive).
As to `COc1ccc(OCCn2ccnc2C)cc1`, the inhibition was -7.96% (inactive).
As for `CC(C)=CCC/C(C)=C/C(=O)O`, the inhibition was 8.44% (inactive).
`CC(=O)Oc1ccc2c(c1)C(=O)c1ccccc1C2=O`: the inhibition is 50.2% (active).
With `COc1ccc(C(=O)CC(=O)c2ccc(C)cc2)c(O)c1`, the inhibition was 29.8% (inactive).
For `CC(C)=C1SC(N2CCN(c3cccc(C)c3)CC2)=NC1=O` the value was 14.1% (inactive).
For `c1ccc2cc(CCCc3cc4ccccc4cn3)ncc2c1` the value was 51.6% (active); for `Cc1ccc(C(=O)Oc2ccc(C(=S)N3CCOCC3)cc2)cc1`, -1.92% (inactive).
